Reference: PubChem BioAssay (NCI)
Compounds without any hit were thinned out: in the full panel of roughly 83,000, 20% have a hit.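 48-hour exposure, single concentration, 96-well plates; percent growth endpoint where 0 means no net growth. Active: below 10.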 Calls of active or inactive are those of the source.

Tests used:
Experiment in all cases: NCI-60 one-dose screen, 48 h (100 = growth as untreated, 0 = no growth, -100 = all killed)
Settings in all cases: 10 µM unless noted
NCI-H23 lung = test system: NCI-H23 lung
NCI-H226 lung = test system: NCI-H226 lung
HOP-62 NSCLC = test system: HOP-62 NSCLC
NCI-H460 lung = test system: NCI-H460 lung
HOP-92 NSCLC = test system: HOP-92 NSCLC
NCI-H522 lung = test system: NCI-H522 lung
786-0 renal = test system: 786-0 renal
DU-145 prostate = test system: DU-145 prostate
K-562 leukemia = test system: K-562 leukemia
MALME-3M melanoma = test system: MALME-3M melanoma
MDA-MB-231 breast = test system: MDA-MB-231 breast
RXF 393 renal = test system: RXF 393 renal
SF-268 CNS = test system: SF-268 CNS
SF-295 CNS = test system: SF-295 CNS
SF-539 CNS = test system: SF-539 CNS
UACC-257 melanoma = test system: UACC-257 melanoma
M14 melanoma = test system: M14 melanoma
A549/ATCC NSCLC = test system: A549/ATCC NSCLC
COLO 205 colon = test system: COLO 205 colon

Measured: growth

Cc1nc2ccc(C(=O)NCc3cc(C(=O)O)c(C)o3)cc2nc1C
inactive: NCI-H23 lung 101% | NCI-H226 lung 100% | HOP-62 NSCLC 77% | NCI-H460 lung 100% | HOP-92 NSCLC 90.8% | NCI-H522 lung 92.2% | 786-0 renal 94.4% | DU-145 prostate 105% | K-562 leukemia 110% | MALME-3M melanoma 93.4% | MDA-MB-231 breast 101% | RXF 393 renal 97.4% | SF-268 CNS 91.4% | SF-295 CNS 102% | SF-539 CNS 96.2% | UACC-257 melanoma 87.2% | M14 melanoma 91.4%

COc1cc(NC(=O)c2cccc(-c3cc(=O)c4c(O)c(OC)c(OC)cc4o3)c2)cc(OC)c1OC
inactive: NCI-H23 lung 34.9% | HOP-62 NSCLC 11.7% | HOP-92 NSCLC 56.1% | NCI-H522 lung 41.2% | A549/ATCC NSCLC 40.5% | 786-0 renal 66.3% | COLO 205 colon 67.7% | DU-145 prostate 57.3% | K-562 leukemia 54.5% | MALME-3M melanoma 51% | RXF 393 renal 75% | SF-268 CNS 61.9% | SF-295 CNS 61.5% | SF-539 CNS 51.7% | UACC-257 melanoma 66.1%
active: NCI-H226 lung 7.69%

COC(=O)Nc1nc2ccc(C(=O)C3CC3)cc2[nH]1
active: NCI-H460 lung 2.65% | NCI-H522 lung -37.6% | COLO 205 colon -34.1% | DU-145 prostate 1.8% | K-562 leukemia -15.1% | RXF 393 renal 4.26% | SF-295 CNS -38.5% | SF-539 CNS -27.5% | M14 melanoma 7.18%
inactive: NCI-H23 lung 33.8% | NCI-H226 lung 149% | HOP-62 NSCLC 38.1% | HOP-92 NSCLC 53.5% | 786-0 renal 29.2% | MALME-3M melanoma 63.2% | MDA-MB-231 breast 22.8% | SF-268 CNS 29.7% | UACC-257 melanoma 27.5%

Cc1nc(Nc2cccc(NC(=O)Nc3ccc(Cl)cc3)c2)c2ccccc2n1
inactive: NCI-H23 lung 96% | NCI-H226 lung 90.4% | HOP-62 NSCLC 107% | NCI-H460 lung 70.5% | HOP-92 NSCLC 90.7% | NCI-H522 lung 68.6% | A549/ATCC NSCLC 91.6% | 786-0 renal 96.1% | COLO 205 colon 103% | DU-145 prostate 91.7% | K-562 leukemia 67.6% | MALME-3M melanoma 87.3% | MDA-MB-231 breast 86.4% | SF-268 CNS 102% | SF-295 CNS 88.2% | SF-539 CNS 94.6% | UACC-257 melanoma 101%

O=C(C[C@@]1(O)C(=O)Nc2c(Cl)ccc(Cl)c21)c1ccc(C2CC2)cc1
active: NCI-H460 lung 6.3% | COLO 205 colon 1.09% | K-562 leukemia 7.6% | RXF 393 renal -10% | SF-295 CNS -9.37% | SF-539 CNS -27.7%
inactive: NCI-H23 lung 37.5% | NCI-H226 lung 46.4% | HOP-62 NSCLC 34.2% | HOP-92 NSCLC 75.5% | NCI-H522 lung 19.4% | A549/ATCC NSCLC 38.1% | DU-145 prostate 16.5% | MALME-3M melanoma 41.9% | MDA-MB-231 breast 45% | SF-268 CNS 54.8% | UACC-257 melanoma 73%

COc1ccc(/C(C)=C(\c2ccc(Cl)cc2)c2ccc(OCCN3CCCCCC3)cc2)cc1F
inactive: NCI-H23 lung 54.1% | NCI-H226 lung 71% | HOP-62 NSCLC 36.3% | NCI-H522 lung 65.9% | A549/ATCC NSCLC 55% | COLO 205 colon 22.3% | DU-145 prostate 67.5% | MDA-MB-231 breast 55.1% | SF-268 CNS 68.3% | SF-539 CNS 24.5% | UACC-257 melanoma 39%
active: NCI-H460 lung 8.63% | 786-0 renal 4.15% | K-562 leukemia 1.96% | MALME-3M melanoma -3.61% | SF-295 CNS -7.79%

COc1cc(NC(=O)c2cc(O)c(CC=C(C)C)c(O)c2)cc2c1O[C@]1(C)CC[C@@H](O)C(C)(C)[C@H]1C2
inactive: NCI-H23 lung 39% | NCI-H226 lung 79.4% | HOP-62 NSCLC 31.4% | NCI-H460 lung 27.2% | A549/ATCC NSCLC 40.3% | DU-145 prostate 42.8% | MALME-3M melanoma 43.9% | MDA-MB-231 breast 32.8% | SF-268 CNS 42% | UACC-257 melanoma 36.3%
active: NCI-H522 lung 8.19% | 786-0 renal 1.24% | COLO 205 colon -28.8% | RXF 393 renal -23.6% | SF-295 CNS -49.6% | SF-539 CNS -34.6%

CCCCCCCCn1cc(C2=C(c3coc4ccc(OC)cc34)C(=O)NC2=O)c2ccccc21
inactive: NCI-H23 lung 54.4% | HOP-62 NSCLC 116% | NCI-H460 lung 101% | HOP-92 NSCLC 94.2% | NCI-H522 lung 96.7% | A549/ATCC NSCLC 101% | 786-0 renal 104% | DU-145 prostate 106% | K-562 leukemia 121% | MALME-3M melanoma 89.5% | MDA-MB-231 breast 102% | RXF 393 renal 105% | SF-268 CNS 97.2% | SF-295 CNS 97.2% | SF-539 CNS 95.7% | UACC-257 melanoma 94.7% | M14 melanoma 96.1%
active: NCI-H226 lung -38.6%

Cc1cc(N(CCCNc2ccnc3cc(Cl)ccc23)Cc2ccccn2)nc(N2CCCC2)n1
inactive: NCI-H23 lung 78.3% | NCI-H226 lung 89.6% | HOP-62 NSCLC 68.4% | HOP-92 NSCLC 59.7% | NCI-H522 lung 88% | A549/ATCC NSCLC 70.8% | 786-0 renal 73.5% | DU-145 prostate 91.2% | MALME-3M melanoma 70.9% | MDA-MB-231 breast 56.2% | RXF 393 renal 54.9% | SF-268 CNS 67.3% | SF-295 CNS 75.5% | SF-539 CNS 52.3% | UACC-257 melanoma 81.6% | M14 melanoma 93.7%
active: K-562 leukemia 9.27%

NS(=O)(=O)Oc1ccc(-c2sc3cc(O)ccc3c2C(=O)c2ccc(OCCN3CCCCC3)cc2)cc1
active: UACC-257 melanoma -44.2% | M14 melanoma -17%
inactive: NCI-H23 lung 88% | NCI-H226 lung 79% | HOP-62 NSCLC 67% | NCI-H460 lung 20.3% | HOP-92 NSCLC 60.4% | NCI-H522 lung 65.8% | A549/ATCC NSCLC 33.4% | 786-0 renal 71.6% | DU-145 prostate 51.2% | K-562 leukemia 14.1% | MALME-3M melanoma 63.7% | MDA-MB-231 breast 72% | RXF 393 renal 66.8% | SF-268 CNS 68.4% | SF-295 CNS 48.1% | SF-539 CNS 62.8%

C=C(C)[C@@H]1CC[C@]2(CN)CC[C@]3(C)[C@H](CC[C@@H]4[C@@]5(C)CCC(N)[C@@](C)(CO)[C@@H]5CC[C@]43C)[C@@H]12 (stereo partly specified)
active: HOP-62 NSCLC -89.2% | NCI-H460 lung -75.7% | NCI-H522 lung -77.5% | A549/ATCC NSCLC -82.3% | 786-0 renal -92.9% | DU-145 prostate -38.1% | K-562 leukemia -69.8% | MALME-3M melanoma -85.9% | MDA-MB-231 breast -80.9% | SF-268 CNS -79.5% | SF-539 CNS -72.6% | UACC-257 melanoma -88.7% | M14 melanoma -81.8%
inactive: NCI-H23 lung 53% | NCI-H226 lung 89.6% | RXF 393 renal 58.4% | SF-295 CNS 87.8%

C[C@]12CCC(=O)C[C@H]1CC[C@@H]1[C@@H]2CC[C@@]2(C)[C@H]1CC[C@]2(O)C(=O)CO
inactive: NCI-H23 lung 107% | NCI-H226 lung 94.2% | HOP-62 NSCLC 105% | NCI-H460 lung 107% | HOP-92 NSCLC 93.2% | NCI-H522 lung 89.4% | 786-0 renal 105% | COLO 205 colon 100% | DU-145 prostate 108% | K-562 leukemia 114% | MDA-MB-231 breast 99.6% | RXF 393 renal 108% | SF-268 CNS 96% | SF-295 CNS 113% | SF-539 CNS 103% | UACC-257 melanoma 129%

CCC(C)NCc1ccccc1 (stereo unspecified)
inactive: NCI-H23 lung 97.1% | NCI-H226 lung 92.2% | HOP-62 NSCLC 97.6% | NCI-H460 lung 102% | HOP-92 NSCLC 93.8% | NCI-H522 lung 66.7% | A549/ATCC NSCLC 95.4% | 786-0 renal 98.6% | DU-145 prostate 106% | K-562 leukemia 98.1% | MALME-3M melanoma 105% | MDA-MB-231 breast 96.4% | RXF 393 renal 99.3% | SF-268 CNS 98.9% | SF-295 CNS 98.9% | SF-539 CNS 102% | UACC-257 melanoma 103% | M14 melanoma 96.9%

COC(=O)CNC(=O)C(=O)c1c(O)c(O)c(C(C)C)c2cc(C)c(-c3c(C)cc4c(C(C)C)c(O)c(O)c(C(=O)C(=O)NCC(=O)OC)c4c3O)c(O)c12
inactive: NCI-H23 lung 17.8% | NCI-H226 lung 54.6% | HOP-62 NSCLC 18.5% | A549/ATCC NSCLC 11% | 786-0 renal 33.9% | DU-145 prostate 24.9% | K-562 leukemia 14.7% | MALME-3M melanoma 46.2% | RXF 393 renal 53.8% | SF-268 CNS 26.8% | SF-539 CNS 18.9% | UACC-257 melanoma 52.1% | M14 melanoma 36.7%
active: NCI-H460 lung 5.29% | HOP-92 NSCLC -7.96% | NCI-H522 lung -0.907% | MDA-MB-231 breast -13.6% | SF-295 CNS 1.96%

COc1cc(/C=C/C(=O)c2cccc(-n3cc(-c4ccc(Cl)cc4)[nH]c3=O)c2)cc(OC)c1OC
inactive: NCI-H23 lung 52.3% | NCI-H226 lung 81.4% | HOP-62 NSCLC 86.4% | NCI-H460 lung 54.7% | HOP-92 NSCLC 51.5% | NCI-H522 lung 16.5% | A549/ATCC NSCLC 88.6% | 786-0 renal 82.2% | DU-145 prostate 37.1% | K-562 leukemia 20.9% | MALME-3M melanoma 94.2% | MDA-MB-231 breast 76.7% | RXF 393 renal 53.6% | SF-268 CNS 48.8% | SF-295 CNS 80.8% | SF-539 CNS 33.7% | UACC-257 melanoma 67.2%
